# A selection: hits, their analogues and other compounds. The true share with any hit is near 3.3%.
# Mcl-1 Bim block: inhibitors of Bim peptide binding to Mcl-1, primary screen, biochemical, bead-based flow cytometry, multiplex | inhibition, % at 10 µM | Bim peptide-Mcl-1 binding | Induced myeloid leukemia cell differentiation protein Mcl-1 (Homo sapiens), Q07820 | hit rate 0.1% among 190,000; in the data active = inhibition above about 40%;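 note: 0% = no compound tracer wells and 100% = peptide blocker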
# NCF1 inh: p47phox/p22phox peptide binding inhibitors, primary screen, biochemical, uHTS, NADPH oxidase regulatory subunit | Neutrophil cytosol factor 1 (Homo sapiens), P14598 | fluorescence polarization, 2 h | hit rate 0.53% among 220,000 | AID 1274, 2008 | inhibition, % at 24.7 µM;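 note: 0% = p47phox with labelled peptide and 100% = labelled peptide alone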
# Target sequence (P14598 whole entry, looked up): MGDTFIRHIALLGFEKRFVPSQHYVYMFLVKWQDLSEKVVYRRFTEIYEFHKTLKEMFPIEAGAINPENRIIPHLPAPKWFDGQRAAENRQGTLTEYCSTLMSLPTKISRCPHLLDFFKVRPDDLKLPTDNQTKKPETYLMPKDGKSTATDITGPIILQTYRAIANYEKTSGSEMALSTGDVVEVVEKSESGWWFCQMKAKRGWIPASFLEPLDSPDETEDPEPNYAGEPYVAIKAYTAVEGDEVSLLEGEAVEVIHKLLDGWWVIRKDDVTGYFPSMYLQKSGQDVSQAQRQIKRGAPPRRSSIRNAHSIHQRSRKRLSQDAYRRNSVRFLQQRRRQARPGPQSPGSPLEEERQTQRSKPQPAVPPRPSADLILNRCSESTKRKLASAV
# Mcl1 Noxa PPI: Mcl-1/Noxa binding inhibitors, primary screen, biochemical, TR-FRET, 1536-well; hit rate 1.5% among 220,000; TR-FRET Mcl-1/Noxa peptide binding, 2 h; inhibition, % at 21.7 µM; Induced myeloid leukemia cell differentiation protein Mcl-1 (Homo sapiens), Q07820;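 active = compounds that cut the protein-peptide binding signal by more than 50% relative to plate controls in a single-dose test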;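 note: His-tagged Mcl-1 with rhodamine Noxa BH3 peptide and terbium anti-His antibody; 0% = Mcl-1 plus Noxa peptide wells and 100% = peptide-only wells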
# Mcl1-Bid inh: Mcl-1/Bid binding inhibitors, primary screen, biochemical, TR-FRET, 1536-well | hit rate 0.97% among 220,000 | TR-FRET Mcl-1/Bid-Dy647 peptide binding | inhibition, % at 21.7 µM | Induced myeloid leukemia cell differentiation protein Mcl-1 (Homo sapiens), Q07820;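 active = compounds that cut the binding signal by more than half at the single screening dose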;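 note: His-tagged Mcl-1 with europium anti-His antibody binding Bid BH3 peptide; 0% = Mcl-1 plus peptide wells and 100% = peptide-only wells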
# 14-3-3 Bad PPI: inhibitors of 14-3-3 zeta/Bad binding, primary screen, biochemical, TR-FRET, bovine 14-3-3 zeta. hit rate 0.71% among 220,000. 14-3-3 protein zeta/delta (Bos taurus), P63103. TR-FRET 14-3-3zeta/Dy647-pBad peptide displacement, 1 h. inhibition, % at 21.7 µM;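 active = inhibition above about 70%, limit read from the data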;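 note: 0% = full 14-3-3 plus peptide FRET controls and 100% = background without 14-3-3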
# eIF4E-4G inh: eIF4E–eIF4G protein interaction inhibitors, primary screen, biochemical, uHTS, TR-FRET, eIF4GI fragment; hit rate 0.37% among 220,000; inhibition, % at 21.7 µM; TR-FRET eIF4E-eIF4GI(517-606) binding, 2 h; AID 782, 2007;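 note: 0% = full FRET control wells and 100% = background wells lacking eIF4GI fragment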
# An asterisk follows results filed as active; . = not tested or not shown; [ ] = remark or other dose.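 Rule for the calls, unless noted: active = inhibition above about 30% (limit read from the data); inactive = the rest.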
SMILES,Mcl-1 Bim block,NCF1 inh,Mcl1 Noxa PPI,Mcl1-Bid inh,14-3-3 Bad PPI,eIF4E-4G inh
CC1CCN(C(=S)c2cn(Cc3ccccc3F)c3ccccc23)CC1,0,-8,0,-125,-11,4
CCn1nnc(NC(=O)c2cccc(-c3cc4ccccc4oc3=O)c2)n1,-1,-7,-15,-7,-6,13
Cc1cn2c(nc1=O)OC1CC2OC1CO (centres undefined),.,-10,-9,-52,2,2
O=Nc1ccc(NOC(=O)c2ccccc2Br)cc1,-1,3,-1,-27,-15,-3
OCCCNC(=S)NC1CCCC1,-1,-1,5,-32,-17,3
Cc1nc2ccccc2n1CC(=O)NC1CCCCCC1,.,-11,6,-4,-2,-5
COc1ccc(OC)c(S(=O)(=O)Nc2ccc(Oc3ccccc3)cc2)c1,-6,-5,5,11,-3,0
CCC(=O)NC(c1ccc(OC)cc1)c1c(O)ccc2ccccc12 (centres undefined),0,-4,5,-8,-18,2
O=C(C[n+]1cc(-c2ccccc2)n2c1CCC2)N1c2ccccc2Sc2ccccc21,-3,-11,7,90*,-4,1
Cc1cccc(NC(=O)CSc2nnc(-c3ccco3)c(-c3ccco3)n2)c1C,2,-10,95*,28,30,20
CN(C(=O)CSc1nnc(Nc2ccccc2)s1)c1c(N)n(Cc2ccccc2)c(=O)[nH]c1=O,8,-11,53*,-18,-4,0
CCOC(=O)C1CCN(Cc2cc(C(C)(C)C)c(O)c(C(C)(C)C)c2)CC1,-2,-6,-28,-26,-5,-1
Cc1ccc2nsnc2c1S(=O)(=O)NCCc1c(C)[nH]c2ccc(F)cc12,0,-313,8,55*,5,-3
O=C(NCc1cccnc1)c1ccc(NC(=O)c2cccc([N+](=O)[O-])c2)cc1,1,-7,7,-17,-2,-1
N#Cc1c(NC(=O)c2ccccc2Cl)n(Cc2ccccc2)c2nc3ccccc3nc12,2,-22,70*,41,18,1
CC(C)NC(=O)c1cc(=O)n(C)c(=O)n1C,-1,5,-18,-12,88*,-6
COc1cc(/C=N/NC(=O)C(Cc2c[nH]c3ccccc23)NC(=O)OCc2ccccc2)cc([N+](=O)[O-])c1O (centres undefined),-2,-25,81*,-64,-9,3
CC12CN3CC(C)(CN(C1)C3c1ccccc1Cl)C2O (centres undefined),-2,-18,88*,-3,1,1
N#C/C(=C(/O)COC(=O)c1ccc(Cl)c(S(=O)(=O)N2CCOCC2)c1)c1nc2ccccc2[nH]1,-1,-41,52*,-1,4,0
COc1ccc2c(-c3cc4ccc(OCc5ccc(F)cc5)cc4oc3=O)cc(=O)oc2c1,0,37*,-2,56*,92*[fluorescence artefact?],15
CC(C)NS(=O)(=O)c1ccc2c(c1)NCC2,-3,-5,9,-48,-12,8
O=C(CN1CCOCC1)NCc1ccccc1,-1,43*,-1,-24,-1,4
CCn1ccnc1CN(C)Cc1nc(Cc2cccc(C(F)(F)F)c2)no1,-4,1,0,1,-10,1
COC(=O)C1=C(C)C(c2ccc(OC)cc2)NC(=O)N1 (centres undefined),0,-7,14,-7,-5,3
CCOC(=O)/C(C#N)=C\c1ccc(OCC(=O)Nc2ccc(C)cc2C)c(OC)c1,-1,4,-16,28,14,-41
SMILES,Mcl-1 Bim block,NCF1 inh,Mcl1 Noxa PPI,Mcl1-Bid inh,14-3-3 Bad PPI,eIF4E-4G inh
Cc1cccc(SC2CCN(Cc3nc(CC4CC4)no3)CC2)c1,-5,41*,2,-38,-5,0
NS(=O)(=O)c1ccc(CCNC(=O)/C=C/c2ccccc2[N+](=O)[O-])cc1,-3,-8,2,2,-9,1
COCCSc1ccccc1C(=O)Nc1cc(C)on1,-1,-8,36,-34,-5,52*
NC(=O)c1cnn2c(-c3cccc(C(F)(F)F)c3)ccnc12,.,-7,3,98*,-2,-3
C=CCNC(=S)/N=c1/ccccn1CCC,.,3,-2,-48,-8,-4
Cc1[nH][nH]c(=O)c1C(c1ccc(-c2ccc(F)cc2)o1)c1c(C)[nH][nH]c1=O,13,-2,-14,-64,-20,2
Cc1cccc(N(CC(=O)NCc2ccc(F)cc2)C(=O)c2csnn2)c1C,0,-6,2,-66,-6,5
CCc1ccc(NC(=O)N(CCN(C)C)C(C)c2cccnc2)cc1 (centres undefined),0,3,3,-11,3,3
NC(=O)C1CCN(Cc2nc3ccccc3c(=O)[nH]2)CC1,2,33*,-14,-29,9,2
Nc1nnc(-c2ccco2)s1,0,4,-9,-23,9,-9
CCOC(=O)c1c(NC(=O)CSc2nnnn2-c2ccc(OC)cc2)sc(C)c1C,-3,-44,2,-30,42,30*
CCC1(C(=O)OC)CCc2c(cc(OC)c3ccccc23)C1=O (centres undefined),.,-6,88*,-1,3,4
Oc1c(Cl)cc(Cl)cc1CNn1cnnc1,-3,-4,15,-45,-3,1
Cc1nc2ccccc2n1/N=C/c1ccc([N+](=O)[O-])s1,-2,-6,19,29,25,-1
CC(=O)c1ccc(NC(=O)Nc2ccc3c(c2)N(C)C(=O)CS3)cc1,-2,-17,61*,-19,3,6
COc1ccc(NC(=O)CN2C(=O)/C(=C3\SC(=S)N(C4CCS(=O)(=O)C4)C3=O)c3ccccc32)cc1 (centres undefined),.,52*,89*,91*,60,7
NC(=S)Nc1ccc(F)cc1F,.,2,-12,77*,-2,3
CN(C)S(=O)(=O)c1cc(C(=O)NCC2CCCO2)c(Cl)cc1Cl (centres undefined),-3,-11,15,-4,1,-8
O=c1cc(CO)oc(C(Nc2ccccn2)c2ccc(F)cc2)c1O (centres undefined),0,-1,62*,52*,12,7
COc1ccc(N2C(=O)C3CCCN3C2=O)cc1 (centres undefined),-2,-7,102*,-6,-6,-1
